In PubChem BioAssay (Tox21):
Records with an inconclusive call do not appear. Entries that show only a call come without a potency. The source made the active and inactive calls. The call rests on the fitted dose curve; in most records, active means well fitted activation curve with a large enough effect in the signal ratio in the repeat runs (not every such curve was filed as active); inconclusive means weak or mixed curves, or effect the other way; inactive means no such curve, though single readings can be large or run the other way; the % refers to the signal ratio.

Test: qHTS assay for small molecule agonists of the antioxidant response element (ARE) signaling pathway (AID 743202)
Settings: HepG2 ARE-bla reporter, beta-lactamase FRET, 16 h; series mostly up to 73.3 µM
Excerpt: U.S. Tox21 Program National Center for Advancing Translational Sciences [NCATS] NIH Chemical Genomics Center [NCGC] U.S. Environmental Protection Agency [EPA] National Institutes of Environmental Health Sciences [NIEHS] National Toxicology Program [NTP] U.S. Food and Drug Administration [FDA] Tox21 Assay Overview: Oxidative stress has been implicated in the pathogenesis of a variety of diseases ranging from cancer to neurodegeneration. The antioxidant response element (ARE) signaling pathway plays an important role in the amelioration of oxidative stress. The CellSensor ARE-bla HepG2 cell line (Invitrogen) can be used for analyzing the Nrf2/antioxidant response signaling pathway. Nrf2 (NF-E2-related factor 2) and Nrf1 are transcription factors that bind to AREs and activate these genes. The CellSensor ARE-bla Hep G2 cell line contains a beta-lactamase reporter gene under control of the Antioxidant Response Element (ARE) stably integrated into HepG2 cells. The activation of the report gene under culture conditions can be detected by fluorescence intensity. This cell line has been used to screen the Tox21 10K compound library to identify agonists that induce oxidative stress.
Tox21 Assay Protocol Summary: The ARE-bla cells were dispensed at 2,000 cells/5 ul/well in 1536-well black wall/clear bottom plates using a Multidrop dispenser. After the assay plates were incubated at a 37 C/5% CO2 incubator for 5 hours, 23 nL of compounds dissolved in DMSO, positive controls or DMSO only was transferred to the assay plate by a pin tool. The plates were incubated at 37 C for 16 hours. After 1 uL of LiveBLAzer B/G FRET substrate was added using a Flying Reagent Dispenser, the plates were incubated at room temperature for 2 hours, and fluorescence intensity was measured by an Envision plate reader.
Potency means the concentration at half of the fitted maximal effect.

SMILES | Potency
CC(C)=CCC/C(C)=C/C=N/O | inactive
O=C1C=CCCC1 | inactive
CC(CC(C#N)(c1ccccc1)C(C)C)N(C)C (stereo not given) | inactive
CC(O)C(C)O (stereo not given) | inactive
Cc1c(Cl)cccc1Nc1ccccc1C(=O)O | 26.6 µM (active)
CCCCCCCCCCCCSCCOCCO | inactive
CC(=O)c1ccc(Cl)c(Cl)c1Cl | inactive
O=C(OCCCCCOC(=O)c1ccccc1)c1ccccc1 | inactive
CCc1ccc2c(c1)C(=O)c1ccccc1C2=O | 34.4 µM (active)
Clc1cc(Cl)c2c(c1)N=C1CCCCCN1C2 | inactive
C/C(=C(\CCO)SS/C(CCO)=C(\C)N(C=O)Cc1cnc(C)nc1N)N(C=O)Cc1cnc(C)nc1N | inactive
CC(=O)Nc1ccccc1O | 27.3 µM (active)
O=C(OCCN1CCOCC1)c1cccnc1Nc1cccc(C(F)(F)F)c1 | 26.6 µM (active)
Cc1ccc2c(Cl)cc(Cl)c(O)c2n1 | inactive
CC(=O)S[C@H](C(=O)N[C@H]1Cc2ccccc2[C@H]2CCC[C@@H](C(=O)O)N2C1=O)C(C)C | inactive
Cc1ccccc1CCO | inactive
Cc1c(Cl)cccc1[N+](=O)[O-] | inactive
COC(=O)C(C)(C)C | inactive
FC1(F)C(F)(F)C(F)(F)C2(F)C(F)(C1(F)F)C(F)(F)C(F)(F)C1(F)C(F)(F)C(F)(F)C(F)(F)C(F)(F)C12F (stereo not given) | inactive
N#CCCCC(C#N)CCC#N (stereo not given) | inactive

SMILES | Potency
Cc1c(N=C=O)cccc1N=C=O | inactive
C/C=C1\[C@H]2C=C(C)C[C@]1(N)c1ccc(=O)[nH]c1C2 | inactive
CC1(C)CC(=O)CC(C)(C)N1 | inactive
CC(C)CCCCCCCOC(=O)c1ccc(C(=O)OCCCCCCCC(C)C)c(C(=O)OCCCCCCCC(C)C)c1 | inactive
COc1ccc(/C(C)=C/C(=O)O)c(OC)c1 | inactive
O=C1c2ccccc2C(=O)C1c1ccc2cc(S(=O)(=O)O)cc(S(=O)(=O)O)c2n1 | 5.25 µM (active)
OCCc1ccncc1 | inactive
O=C(O)c1c2ccccc2cc2ccccc12 | inactive
C=C[Si]1(C)O[Si](C)(C=C)O[Si](C)(C=C)O[Si](C)(C=C)O1 (stereo not given) | inactive
CCCCCO | inactive
Oc1ccc(Oc2ccccc2)cc1 | 18.3 µM (active)
CO[C@@H]1COCC[C@@H]1N[C@@H]1CC[C@@](C(=O)N2CCc3ncc(C(F)(F)F)cc3C2)(C(C)C)C1 | inactive
O=C(O)c1ccc2c(c1)nc(C(=O)NC1CCN(C3CC3)CC1)n2Cc1cc(-c2ccc(Cl)s2)on1 | inactive
CC1(C)CC(O)CC(C)(C)N1[O] | inactive
CC(C)NC(=O)c1ccccc1N | inactive
CCc1ccc(C(=O)C(C)CN2CCCCC2)cc1 (stereo not given) | 23.7 µM (active)
CCC(=O)O[C@@H]1C[C@H]2CC[C@]1(C)C2(C)C | inactive
CC(C)(C)N | inactive
O=C(O)c1ccc(O)c(O)c1 | inactive
CCC[Si](OC)(OC)OC | inactive
